High-throughput results (PubChem BioAssay)
Hits are enriched below; roughly 19% of the tested compounds scored in any of these assays.
HT1080 IDH1KD tx – kills HT-1080 cells with IDH1 knockdown; 2% of 360,000 active; HT-1080 IDH1 knockdown viability, ATP luminescence, 48 h; Potency, µM (highest dose often 46.1 µM), for the others: at the top dose activity, negative = toxicity, most hits filed as cytotoxic;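 note: potency is the fitted concentration of half-maximal effect; 0% = DMSO wells and -100% = cell-free medium wells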
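HT-1080-IDH1KD cells (IDH1 knocked down), 750/well in RPMI with 5% FBS, treated with compound 48 h at 37 degrees C. Viability by CellTiter-Glo luminescence, normalised to DMSO and no-cell wells; concentration-response curves classed.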
TDP1 cell noCPT – qHTS for Inhibitors of human tyrosyl-DNA phosphodiesterase 1 (TDP1): qHTS in cells in absence of CPT. DT40 Tdp1-/- hTDP1 cells, no CPT, ATP luminescence, 48 h. Potency, µM (doses to about 46.2 µM), without a hit: at the top dose activity change, negative = growth inhibition, actives largely listed as inhibitors. 15% of 420,000 active. AID 686978, 2013; note: potency is the fitted concentration of half-maximal effect; nearly all actives have a fitted effect of over 55% in size
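Seeded 400 DT40-hTDP1 cells/well (vehicle DMSO, no 20 nM CPT); pinned compounds; ≥48 hr at 37 °C; CellTiter-Glo luminescence as viability measure.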
TDP1 cell CPT – DT40-hTDP1 cell growth loss with CPT; Potency, µM (series often up to 46.2 µM), for inactives: top-dose activity change, negative = growth inhibition, usual class: inhibitors; chicken DT40 Tdp1-/-;hTDP1 cells + 20 nM CPT, ATP luminescence, 48 h; 12% of 420,000 active; note: potency is the fitted concentration of half-maximal effect; nearly all actives have a fitted effect of over 55% in size
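Chicken DT40 Tdp1-/- cells stably complemented with human TDP1 were seeded at 400 cells/well in medium containing 20 nM camptothecin, exposed to pin-transferred compounds, and grown at 37 °C for at least 48 hr. Viability was read as ATP luminescence.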
IL1B secr inh – blocks inflammasome-driven IL-1 beta release; THP-1 LPS/ATP IL-1B secretion, AlphaLISA, 16 h; stronger effect = lower value; activity change, % at 57.5 µM; 4.7% of 360,000 active; AID 743279; in the data active = activity change below about -50%; inconclusive = mostly about -30% to -49%
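Secreted IL-1B measured by AlphaLISA bead assay after 16 h compound exposure of THP-1 cells; compounds (final up to 57.5 uM) added 1 h before LPS (250 ng/mL) and ATP (1.25 mM) stimulation; lower signal means less secretion.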
HT1080NT lethal – kills 2HG-producing HT-1080-NT fibrosarcoma cells. Potency, µM (titrated, usually from 46.1 µM), inactives show at the top dose activity, negative = less viability, usual class: cytotoxic. 1.6% of 360,000 active. HT-1080-NT fibrosarcoma viability, CellTiter-Glo ATP luminescence, 48 h;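 note: NT is the 2HG producing partner of a matched IDH1 knockdown line; potency is the fitted concentration of half-maximal effect; 0% = DMSO-treated cells and -100% = media-only wells without cells; nearly all actives have a fitted effect of over 55% in size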
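A 48-hour cytotoxicity screen used HT-1080-NT cells plated 2 hours before compound delivery. ATP-based CellTiter-Glo luminescence measured viability, normalized to DMSO and no-cell controls.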
The depositor's hits bear a star; u = inconclusive; x = not tested or not shown; [ ] = another dose, or the depositor's remark. Unless noted, calls come from the whole dose curve; as a rule, active = well fitted curve in the direction sought with a large enough effect; inconclusive = small, poorly fitted or top-dose-only effect, or another doubt; inactive = no such curve, though single readings can be large; an effect the other way counts as inactive or inconclusive. Unless noted, % is set by controls: 0 for no effect and ±100 for the full control effect.

SMILES	HT1080 IDH1KD tx	TDP1 cell noCPT	TDP1 cell CPT	IL1B secr inh	HT1080NT lethal
CC(C)(C)n1[nH]c2c3c(ccc2c1=O)C(=O)c1ccccc1C3=O	u	7.31µM*	8.2µM*	-0.2	u
COc1ccc(C(=O)N=C2SC3CS(=O)(=O)CC3N2c2ccc(C(C)=O)cc2)cc1 (configuration not stated)	15.1%	18.6%	5.5%	-9.3	18.2%
O=C(CCCSc1nc2ccccc2c(=O)[nH]1)c1ccccc1	-7.7%	14.6µM*	u	42.9	u
CCOC(=O)C(C)n1cnc2c(cnn2-c2ccc(Cl)cc2)c1=O (configuration not stated)	-3.1%	16.4µM*	u	17.1	-0.1%
CC(C)(C)C(=O)N1CCN(CCN2C(=O)c3cccc4cccc(c34)C2=O)CC1	16.3%	-28.1%	-23.4%	11.2	13.6%
O=C(CCc1ccc(S(=O)(=O)N2CCOCC2)cc1)Nc1ccccc1F	-3.0%	-28.8%	-5.5%	1.6	5.8%
O=C(C[n+]1ccc(C(=O)c2ccccc2)cc1)Nc1ccc(C(F)(F)F)cc1	u	16.4µM*	23.1µM*	-60.0*	-25.1%
COc1ccc(CNC(=O)CNC(=O)c2cccs2)c(OC)c1	7.6%	20.4%	-12.5%	12.1	6.4%
COc1ccc(C(=O)N(C)Cc2ccccn2)cc1OC1CCN(C(C)C)CC1	9.1%	-26.6%	10.6%	11.8	6.7%
COc1ccc2c(c1)OC[C@H]1[C@H]2N2C(=O)c3cc(Cl)ccc3NC(=O)[C@@]2(C)[C@H]1c1ccccc1	-3.9%	u	u	u	-1.4%
CCOc1ccccc1CNC(=O)Cn1nc(C)c2nn(-c3ccc(Cl)cc3)c(C)c2c1=O	x	18.4µM*	u	x	x
Cc1ccc(NC(=O)CSc2nc3ccccc3c(=O)n2CCCN2CCCCC2)cc1Cl	u	20.6µM*	20.6µM*	-87.5*	23.1µM*
Cc1nn(-c2ccccc2)nc1CNC(=O)C1CC1	1.3%	-11.5%	u	6.4	16.7%
Cn1c(SCC(=O)c2ccc3c(c2)Cc2ccccc2-3)nnc1-c1ccccc1	-2.4%	29.1µM*	-28.7%	-12.9	-9.6%
Cc1ccc(-c2nc(NC(=O)CSc3nnnn3-c3ccccc3)ns2)cc1	2.5%	-23.9%	-13.1%	-5.0	8.1%
Cn1c(=O)[nH]c(=O)c2c1nc(NCc1ccco1)n2Cc1ccccc1Cl	5.2%	9.2%	2.1%	-10.1	0.0%
CCCCNS(=O)(=O)c1cc(-c2nn(C)c(=O)c3ccccc23)ccc1C	u	-0.9%	u	-65.0*	-20.4%
COC(=O)c1c(-c2cccc3ccccc23)csc1NC(=O)Cc1ccc(OC)c(OC)c1	u	11.6µM*	25.9µM*	u	-24.4%
Cc1ccc(C)c(S(=O)(=O)N2CCCCC2CCNC(=O)C(=O)NCCc2ccco2)c1 (configuration not stated)	-4.8%	u	u	-20.9	-1.4%
Nc1nc2c(ncn2[C@@H]2O[C@H](CNS(=O)(=O)c3cccnc3)[C@@H](O)[C@H]2O)c(=O)[nH]1	18.2%	26.0%	0.3%	-19.3	22.0%
COc1ccc(/C=C2\N=C3CCCCCN3C2=O)cc1	16.3%	-5.2%	4.6%	-8.9	-2.5%
O=[N+]([O-])c1cc([N+](=O)[O-])c2oc(-c3ccccc3)c(Br)c2c1O	u	8.2µM*	u	15.0	u
O=S(=O)(c1ccccc1)N1CCC2(CCCN(c3cccc(-c4ccccc4)c3)C2)CC1	x	-29.1%	5.3%	x	x
C=CCNS(=O)(=O)c1cc2c3c(c1)CCN3C(=O)CC2	-7.2%	4.5%	4.8%	8.2	0.0%
CCOc1ccc2nc(N(CCCN(C)C)C(=O)c3ccc4c(c3)CCCC4)sc2c1	u	u	u	-58.2*	18.4µM*
SMILES	HT1080 IDH1KD tx	TDP1 cell noCPT	TDP1 cell CPT	IL1B secr inh	HT1080NT lethal
CN1C(=O)CC(c2cn(Cc3ccccc3)c3ccccc23)C1=O (configuration not stated)	-0.1%	-5.9%	-0.1%	38.2	-11.3%
CCN=C1S/C(=C\c2cc(Br)c(O)c(OC)c2)C(=O)N1CC	1.3%	-0.1%	-25.9%	-21.4	5.8%
CC1CN(C(=O)c2cccc(S(=O)(=O)N3CCN(c4ccc(F)cc4)CC3)c2)CC(C)O1 (configuration not stated)	1.2%	u	25.9µM*	4.6	8.0%
Cc1cc(C)cc(NC(=O)CCc2c(C)nc3c4cccnc4nn3c2C)c1	x	18.4µM*	-25.7%	x	x
Cc1cccc(NC(=O)CNc2cc(C)ccc2C)c1	-3.1%	u	-27.8%	-4.8	-1.8%
NCCC(=O)N1c2ccccc2Sc2ccc(Cl)cc21	-22.7%	u	u	u	-3.1%
CN(C)c1ccc(N=Nc2ccnc3ccccc23)cc1	x	22.4µM*	u	x	x
COc1cc(C(=O)COC(=O)c2ccc([N+](=O)[O-])o2)cc(OC)c1OC	-4.0%	-8.9%	-11.7%	-10.0	-10.4%
C=CC(=O)Nc1ccc(Nc2nc(NC3CCC(N(C)C)CC3)nc3c2ncn3C(C)C)cc1 (configuration not stated)	2.31µM*	0.411µM*	0.326µM*	-108.8*	u
O=c1c2ccccc2nnn1CSc1nnc(-c2cccs2)n1Cc1ccccc1	u	23.1µM*	29.1µM*	u	-28.8%
CC(CCC(=O)O)C1CCC2C3C(O)C[C@@H]4CC(O)CC[C@@]4(C)C3CC(O)[C@]12C (some centres not stated)	x	-3.7%	-2.9%	x	x
Cc1nnc(N2CCC(C(=O)NCCc3ccccc3)CC2)c2nn(-c3ccccc3)c(C)c12	x	25.9µM*	u	x	x
CCn1c(SC2CCOC2=O)nnc1-c1ccc(Cl)cc1 (configuration not stated)	9.6%	1.1%	-6.9%	-3.4	6.5%
CCOc1cc(N2CCOCC2)c(OCC)cc1NC(C)C(=O)N1CCC(C)CC1 (configuration not stated)	1.5%	25.9µM*	u	-3.5	1.1%
CSc1nnc(C)c(=O)n1COC(=O)c1cc(Cl)ccc1[N+](=O)[O-]	6.6%	-24.1%	-10.5%	-24.0	2.2%
CC(C)C(=O)N1CCN(c2nc(-c3ccccc3)c3c(c2C#N)CCCC3)CC1	u	u	u	-56.8*	u
Cc1ccc(S(=O)(=O)Oc2ccc(/C=C(/NC(=O)c3ccccc3)C(=O)NC(C)C(=O)O)cc2)cc1 (configuration not stated)	9.2%	0.3%	-7.5%	-19.1	7.8%
N#CC1=C(N)Oc2cc(N)ccc2C1C1CCCCC1 (configuration not stated)	8.2µM*	20.6µM*	u	u	20.6µM*
